High-throughput results: PubChem, The Scripps Research Institute Molecular Screening Center
Compounds with a hit are over-represented: about 3.5% of the library has one in this group of screens.
TEAD-YAP inh = TEAD-YAP interaction inhibition; HEK-TIYL cells, TEAD-Gal4/YAP UAS-luciferase luminescence; AID 1259422; inhibition, % at 9.12 µM; 1.4% of 640,000 active; in the data active = inhibition above about 32%;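 also: 0% = median of test compound wells and 100% = reference inhibitor wells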
MITF inh = inhibitors of human MITF; AlphaScreen MITF homodimerization, bead proximity signal; 0.91% of 650,000 active; inhibition, % at 2.6 µM; O75030; in the data active = inhibition above about 50%;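 also: 0% = vehicle wells with protein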
FBW7 activator = human FBW7 E3 ligase activation, primary screen; normalized activity (activation), % at 26.1 µM; Q969H0; AlphaScreen FBW7–phospho-cyclin E peptide binding, activator screen; 0.13% of 650,000 active; in the data active = normalized activity above about 1.9%;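 also: purified mutant Fbw7 with reduced substrate affinity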
GPR151 activ = human GPR151 activation | Q8TDV0 | PathHunter beta-arrestin GPR151 cells, luminescence | activation, % at 11.2 µM | 1% of 650,000 active; in the data active = activation above about 4.9%;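 also: 0% = median of compound wells and 100% = cells with positive control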
GPR151 conf act = confirmation of human GPR151 activators | shares compounds with GPR151 activ | GPR151 PathHunter beta-arrestin cells, luminescence, 90 min; % of EA-reagent control over plate median | activation, % at 11.2 µM | 6,700 tested, under 10 active;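 active = mean percent activation across replicates above the confirmation screen cutoff of 4.91%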
GPR119 ag = activates human GPR119 in a GPR151 counter-screen | GPR119 PathHunter beta-arrestin cells, luminescence, 90 min; 0 = compound-well median, 100 = enzyme-acceptor control | shares compounds with GPR151 activ | AID 1508611 | activation, % at 11.2 µM | 0.3% of 6,700 active;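 active = mean percent activation in the counterscreen above 29.09%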;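 also: counterscreen on off-target GPR119 to flag nonselective hits from the GPR151 activator screen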
Target sequence (Q8TDV5 whole entry, looked up): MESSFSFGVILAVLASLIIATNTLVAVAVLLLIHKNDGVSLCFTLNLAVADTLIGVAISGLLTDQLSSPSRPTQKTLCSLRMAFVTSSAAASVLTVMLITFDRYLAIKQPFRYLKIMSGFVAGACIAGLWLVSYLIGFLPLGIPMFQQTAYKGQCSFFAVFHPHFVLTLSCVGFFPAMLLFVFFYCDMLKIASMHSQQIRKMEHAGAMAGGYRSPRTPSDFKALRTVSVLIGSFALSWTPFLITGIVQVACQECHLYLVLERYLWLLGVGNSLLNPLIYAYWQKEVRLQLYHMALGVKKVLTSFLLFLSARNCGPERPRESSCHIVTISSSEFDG
* hit, by the source's call; nt = not tested or not shown.

SMILES	TEAD-YAP inh	MITF inh	FBW7 activator	GPR151 activ	GPR151 conf act	GPR119 ag
CC(C)C(=O)Nc1nnc(S(=O)(=O)N(C)c2ccc(Cl)cc2)s1	12	2	0	5.8*	-1	-4
Cc1nnc2ccc(SCC(=O)NCc3csc(-c4cccs4)n3)nn12	-27	-11	-1	5.6*	1	16
COc1ccc(/C=C2\N=C(c3ccc([N+](=O)[O-])cc3Cl)OC2=O)c(OC)c1	-3	-2	0	0	nt	nt
NC(=O)C1CCN(C(=O)c2ccc3c(=O)n(C4CCCCC4)c(SCC(=O)c4ccccc4)nc3c2)CC1	10	-5	0	1	nt	nt
COCCn1c(C)cc(C2=NNC(=Nc3ccccc3)SC2)c1C	57*	-4	0	11*	1	2
O=C(CNC1CCCCCC1)Nc1ccc(C(=O)N2CCCCC2)cc1	11	44	0	-1	nt	nt
O=C(Nc1cccc(Cl)c1)N1CCC2(CC1)NCCc1c2[nH]c2ccccc12	-6	9	0	-1	nt	nt
CCCCNC(=O)Cc1cn(C)c2ccccc12	-26	3	0	5.1*	1	7
COCCNS(=O)(=O)c1ccc(OC)c(I)c1	3	-10	0	9.4*	1	9
CN(Cc1cccc(C(=O)NCCCCCCNS(=O)(=O)c2cccc3c(N(C)C)cccc23)c1)C(=O)Nc1ccc(-c2cn[nH]c2)cc1	21	19	3.1*	5.7*	0	9
CCN1C(c2cccs2)=CS/C1=C(/C#N)c1nnc2n1CCCCC2	-2	-13	0	-1	nt	nt
Cc1cccc(OCC(=O)Nc2nnc(S(=O)(=O)N3CCc4ccccc43)s2)c1	-2	-4	0	6.1*	0	-6
CC(/C=C/c1ccc(N(C)C)cc1)=C\C(=O)O	24	9	0	0	nt	nt
COc1ccccc1C(NC(=O)c1nccc2ccccc12)c1nccn1C (configuration not stated)	-2	7	0	6.4*	0	-1
COC(=O)C1=C(C)N(c2ccc(C(C)C)cc2)C(=O)/C1=C\c1ccco1	29	11	0	6.0*	0	12
COc1cc(Nc2nc(-c3ccc(C(=O)N4CCN(C)CC4)cc3)nc3c2ncn3C(C)C)cc(OC)c1OC	30	-1	0	0	nt	nt
O=C(O)CCC(=O)NCc1cccnc1	5	-8	0	7.5*	1	12
O=C(COC(=O)c1ccc2ccccc2n1)Nc1ccc(S(=O)(=O)N2CCCC2)cc1	-3	-10	0	3	nt	nt
COc1ccc(Cl)cc1NC(=S)N(Cc1cccc(Br)c1)CC1CCC(C(=O)O)CC1 (configuration not stated)	6	-13	0	15*	-1	6
Cc1ccccc1NS(=O)(=O)c1ccc(-c2ccc(-n3cnnn3)cc2)cc1	-13	-1	0	5.7*	1	12
Cc1ccc(NC(=O)N2CCOCC2)cc1	-3	-11	0	-1	nt	nt
COc1ccc(Cl)cc1C(=O)Nc1ccc2nc(N3CCOCC3)cc(C)c2c1	-7	1	0	0	nt	nt
O=C(Nc1nncs1)c1cccc(I)c1	3	-8	0	5.4*	1	5
CS(=O)(=O)c1cc([N+](=O)[O-])c(NCC(F)(F)C(F)F)c([N+](=O)[O-])c1	-2	-1	0	1	nt	nt
O=C1Sc2ccc(S(=O)(=O)Nc3ccc(O)c4ccccc34)c3cccc1c23	8	-1	0	1	nt	nt
SMILES	TEAD-YAP inh	MITF inh	FBW7 activator	GPR151 activ	GPR151 conf act	GPR119 ag
CC(=O)c1ccc(-n2c(=O)c3cc4c(=O)n(-c5ccc(C(C)=O)cc5)c(=O)c4cc3c2=O)cc1	2	10	0	1	nt	nt
COc1cccc(NC(=O)C2C3C=CC4(O3)C2C(=O)N(CCN2CCOCC2)C4C(=O)NC2CCCCC2)c1 (configuration not stated)	-2	-7	0	0	nt	nt
c1ccc(Cn2cc(-c3ncoc3-c3ccnc(Nc4ccc(N5CCOCC5)cc4)c3)cn2)cc1	45*	13	0	6.0*	0	-3
CCOc1cc(C(=O)N2CCCC2)cc(Cl)c1OC	0	-9	0	-1	nt	nt
O=C(CN1C(=O)c2cccc([N+](=O)[O-])c2C1=O)OCc1ccc(Cl)cc1	-1	2	1	7.3*	0	-8
Cc1cc(C(F)(F)F)nc(SCc2ccc(C(=O)NNC(=O)c3cccs3)o2)n1	4	7	0	1	nt	nt
COc1cccc(NC(=O)c2ccc(F)c(S(=O)(=O)N(C)Cc3ccccc3)c2)c1	-4	-6	0	2	nt	nt
